According to PubChem BioAssay (Tox21):
Inconclusive results are not listed. Active and inactive are the calls of the source. Unless noted, the call rests on the fitted dose curve; in most records, active means well fitted curve in the direction sought with a large enough effect in the repeat runs; inconclusive means weak or mixed curves; inactive means no such curve, though single readings can be large; an effect the other way counts as inactive or inconclusive.

Columns and labels:
[1] = A CellTox Green Cytotoxicity Assay to monitor cytotoxicity in HEK293 cells - 32 hour (AID 1224881); further: nearly all actives have a fitted effect of over 40% in size
How it was run: (§1)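 Real-time, in one plate: 600 HEK293 cells/well with dead-cell DNA dye, pinned compound after 5 h, 37 C incubation over 40 h; viable cells give no appreciable fluorescence.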

[2] = A CellTox Green Cytotoxicity Assay to monitor cytotoxicity in HepG2 cells - 0 hour (AID 1224882); further: nearly all actives have a fitted effect of over 35% in size
How it was run: (§2)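 Cytotoxicity was tracked as dead-cell DNA fluorescence in HepG2 cells treated with test compounds at 37 C; each time-point value comes from one kinetic series spanning 0, 8, 16, 24, 32 and 40 h.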

[3] = A CellTox Green Cytotoxicity Assay to monitor cytotoxicity in HepG2 cells - 32 hour (AID 1224883); further: nearly all actives have a fitted effect of over 50% in size; further: potency means the concentration at half of the fitted maximal effect
How it was run: as §2

[4] = A CellTox Green Cytotoxicity Assay to monitor cytotoxicity in HEK293 cells - 8 hour (AID 1224884); further: nearly all actives have a fitted effect of over 35% in size
How it was run: as §1

[5] = qHTS RealTime-Glo MT Cell Viability Assay in HepG2 cells - 16 hour (AID 1224885); further: nearly all actives have a fitted effect of over 50% in size
How it was run: (§3)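 HepG2 suspension premixed with RealTime-Glo reagents is plated at 600 cells per well and left 5 h at 37 C/5% CO2. Compounds in DMSO then go in, and bioluminescence reflecting viable cell number is recorded over 40 h.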

[6] = qHTS RealTime-Glo MT Cell Viability Assay in HEK293 cells - 8 hour (AID 1224887); further: top concentration of the series differs between compounds; nearly all actives have a fitted effect of over 50% in size
How it was run: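 Kinetic, non-lysing viability readout. Seed HEK293 (600/well) with reagent, incubate 5 h at 37 C/5% CO2, pin 23 nL compound in DMSO, incubate at 37 C, read luminescence at 0, 8, 16, 24, 32, 40 h.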

[7] = A CellTox Green Cytotoxicity Assay to monitor cytotoxicity in HEK293 cells - 16 hour (AID 1224888); further: nearly all actives have a fitted effect of over 35% in size
How it was run: as §1

[8] = qHTS RealTime-Glo MT Cell Viability Assay in HepG2 cells - 0 hour (AID 1224889); further: nearly all actives have a fitted effect of over 50% in size
How it was run: as §3

[9] = A CellTox Green Cytotoxicity Assay to monitor cytotoxicity in HepG2 cells - 8 hour (AID 1224890); further: nearly all actives have a fitted effect of over 45% in size
How it was run: as §2

[10] = qHTS assay to identify small molecule antagonists of the estrogen receptor alpha (ER-alpha) signaling pathway using the BG1 cell line in the presence of 0.1 nM 17-beta-estradiol - cell viability counter screen (AID 1259241); further: nearly all actives have a fitted effect of over 40% in size
How it was run: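 Cytotoxicity counter-screen: live-cell protease activity measured by fluorescence (30 min reagent step) in the same wells. Cells were VM7Luc4E2 with endogenous ER-alpha and ERE-driven luciferase, treated 22 hr at 37C alongside 0.1 nM 17beta-estradiol final.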

[11] = qHTS assay to identify small molecule antagonists of the androgen receptor (AR) signaling pathway using the MDA cell line in the presence of 0.5 nM R1881 - cell viability counter screen (AID 1259242); further: nearly all actives have a fitted effect of over 45% in size; further: potency means the concentration at half of the fitted maximal effect
How it was run: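 Cells seeded at 3,000/well and allowed 5 hr at 37C, 0% CO2 before compound transfer and R1881 (0.5 nM final) addition; 16 hr later, live-cell protease fluorescence indicated cytotoxicity.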

[12] = qHTS assay to identify small molecule HDAC inhibitors (AID 1259364); further: potency means the concentration at half of the fitted maximal effect;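 further: wild-type HCT-116 cells with endogenous class I/II HDAC activity; nearly all actives have a fitted effect of over 45% in size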
How it was run: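 HCT-116 wt cells, 1,500/well, overnight attach. Compounds (DMSO) 2 h, 37 °C. HDAC-Glo I/II, 30 min RT. Luminescence.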

[13] = qHTS assay to identify small molecule HDAC inhibitors - cell viability counter screen (AID 1259365)
How it was run: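 CellTiter-Glo luminescence (30 min, room temperature) reported viability after a 2 h compound exposure at 37 C. Cells: wild-type HCT-116, 1,500 per well, seeded the night before.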

[14] = qHTS assay to identify small molecule agonists of the sonic hedgehog signaling (Shh) pathway - cell viability counter screen (AID 1259366); further: nearly all actives have a fitted effect of over 50% in size; further: potency means the concentration at half of the fitted maximal effect
How it was run: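 Cytotoxicity counter screen: CellTiter-Fluor reagent added after 23 h compound exposure, then 1 h at 37C and fluorescence read. Cells were 3T3 Gli1-Luc, seeded 2,000 per well and dosed 4 h post-plating.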

[15] = qHTS assay to identify small molecule antagonists of the sonic hedgehog signaling (Shh) pathway - cell viability counter screen (AID 1259367); further: nearly all actives have a fitted effect of over 55% in size; further: potency means the concentration at half of the fitted maximal effect
How it was run: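 Viability was read by CellTiter-Fluor fluorescence in the same wells, reagent added 23 hr into compound treatment and incubated 1 hr at 37C. The 3T3 Gli1-Luc reporter cells (2,000/well) received conditioned medium after compound and ran 24 hr.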

[16] = qHTS assay to identify small molecule agonists of the sonic hedgehog signaling (Shh) pathway (AID 1259368; calls by dose curve;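 further: NIH/3T3-derived 3T3Gli1-Luc cells carrying a stable Gli1-driven firefly luciferase reporter; series mostly up to about 92 µM; nearly all actives have a fitted effect of over 15% in size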)
How it was run: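 Following a 24 hr incubation with DMSO-dissolved compounds at 37 C, 5% CO2, Gli1-Luc NIH/3T3-derived cells received luciferase reagent for 30 min at room temperature prior to luminescence measurement.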

[17] = target: Androgen receptor (Homo sapiens) (UniProt P10275); test: qHTS assay to identify small molecule antagonists of the androgen receptor (AR) signaling pathway using the MDA cell line in the presence of 0.5 nM R1881 (AID 1259243); further: nearly all actives have a fitted effect of over 50% in size
Androgen receptor (Homo sapiens), sequence (P10275 whole entry, looked up): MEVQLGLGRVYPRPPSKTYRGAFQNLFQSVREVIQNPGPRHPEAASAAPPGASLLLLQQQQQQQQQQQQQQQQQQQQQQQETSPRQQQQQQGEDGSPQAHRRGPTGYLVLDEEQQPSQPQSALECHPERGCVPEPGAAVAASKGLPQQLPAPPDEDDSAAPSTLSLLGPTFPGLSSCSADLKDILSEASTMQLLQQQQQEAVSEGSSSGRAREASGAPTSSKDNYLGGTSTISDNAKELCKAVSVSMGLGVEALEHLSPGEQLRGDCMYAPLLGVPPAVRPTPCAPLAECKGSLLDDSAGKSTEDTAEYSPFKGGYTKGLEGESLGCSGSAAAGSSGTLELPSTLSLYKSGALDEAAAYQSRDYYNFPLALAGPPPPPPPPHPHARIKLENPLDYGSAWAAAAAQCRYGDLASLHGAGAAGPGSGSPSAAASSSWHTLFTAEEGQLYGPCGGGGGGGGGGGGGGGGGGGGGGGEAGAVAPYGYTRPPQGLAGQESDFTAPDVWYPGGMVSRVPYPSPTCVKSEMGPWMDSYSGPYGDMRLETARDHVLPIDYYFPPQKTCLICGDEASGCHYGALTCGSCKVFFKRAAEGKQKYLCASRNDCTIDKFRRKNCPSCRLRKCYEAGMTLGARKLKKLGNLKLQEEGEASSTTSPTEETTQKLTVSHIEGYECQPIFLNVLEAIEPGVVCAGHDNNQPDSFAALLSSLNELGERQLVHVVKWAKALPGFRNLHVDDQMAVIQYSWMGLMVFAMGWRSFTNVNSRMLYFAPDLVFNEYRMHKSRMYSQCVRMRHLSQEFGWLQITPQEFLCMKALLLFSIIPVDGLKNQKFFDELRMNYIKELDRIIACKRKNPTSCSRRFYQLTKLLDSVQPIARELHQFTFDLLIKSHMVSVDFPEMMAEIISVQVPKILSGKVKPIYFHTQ
How it was run: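 Luminescence from an AR/GR-responsive MMTV-luciferase construct in MDA-kb2 breast carcinoma cells, read 30 min after ONE-Glo, following 16 hr co-treatment with compounds and 0.5 nM R1881.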

[18] = qHTS RealTime-Glo MT Cell Viability Assay in HEK293 cells - 24 hour (AID 1224886)
How it was run: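 Reads taken at 0, 8, 16, 24, 32 and 40 h from the same wells. HEK293 cells (600/well) carried RealTime-Glo reagents from seeding, with compound added after a 5 h settle at 37 C.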

[19] = target: Estrogen receptor (Homo sapiens) (UniProt P03372); test: qHTS assay to identify small molecule antagonists of the estrogen receptor alpha (ER-alpha) signaling pathway using the BG1 cell line in the presence of 0.1 nM 17-beta-estradiol (AID 1259244); further: nearly all actives have a fitted effect of over 50% in size
Estrogen receptor (Homo sapiens), sequence (P03372 whole entry, looked up): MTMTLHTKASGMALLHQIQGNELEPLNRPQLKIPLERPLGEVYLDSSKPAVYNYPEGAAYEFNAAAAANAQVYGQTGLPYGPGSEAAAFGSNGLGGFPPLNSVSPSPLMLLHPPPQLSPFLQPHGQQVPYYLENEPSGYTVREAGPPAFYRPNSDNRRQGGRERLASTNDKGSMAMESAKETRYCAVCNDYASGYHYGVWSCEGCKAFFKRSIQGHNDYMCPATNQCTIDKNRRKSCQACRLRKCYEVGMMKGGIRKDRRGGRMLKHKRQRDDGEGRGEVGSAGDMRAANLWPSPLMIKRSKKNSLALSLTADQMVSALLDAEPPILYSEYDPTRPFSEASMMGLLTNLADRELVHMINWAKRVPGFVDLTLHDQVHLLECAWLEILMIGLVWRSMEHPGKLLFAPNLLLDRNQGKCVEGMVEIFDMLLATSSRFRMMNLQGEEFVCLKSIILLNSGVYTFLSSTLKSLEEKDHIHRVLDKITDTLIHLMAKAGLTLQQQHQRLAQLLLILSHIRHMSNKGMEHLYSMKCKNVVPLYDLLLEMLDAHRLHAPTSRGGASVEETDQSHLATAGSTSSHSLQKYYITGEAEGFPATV
How it was run: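 Luciferase signal from VM7Luc4E2 ERE-reporter cells, co-dosed with test compound and 0.1 nM final 17beta-estradiol for 22 h, read with ONE-Glo.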

[20] = qHTS assay to identify small molecule phospholipidosis (PLD) inducers (AID 1259344; active means well fitted curve in the direction sought with a large enough effect; an effect the other way counts as inactive or inconclusive)
How it was run: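 Phospholipid accumulation was scored by imaging: fixed, Hoechst-counterstained HepG2 cells stained with LipidTOX Red after 24 h compound exposure at 37 C. Read-outs were pit count and pit intensity per well or per cell, with amiodarone and DMSO controls.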

Measured: Potency

Cn1c(N)nc2nc[nH]c2c1=O
not listed: [17] | [18] | [19] | [20]
inactive: all other assays above

Cc1cc(C)c(S(=O)(=O)O)cc1N=Nc1cc(S(=O)(=O)O)c2ccccc2c1O
active: [11] 61.1 µM | [14] 27.3 µM | [15] 30.6 µM
not listed: [6] | [7] | [10] | [13] | [18] | [19] | [20]
inactive: all other assays above

CCC(=O)OC(C)(C)C1CC=C(C)CC1 (stereo not drawn)
not listed: [5] | [13] | [15] | [17] | [20]
inactive: all other assays above

CC(=O)N(CC(=O)N(C)C)c1ccccc1
not listed: [5] | [7] | [20]
inactive: all other assays above

CN(c1nccc(=O)[nH]1)C1CCN(c2nc3ccccc3n2Cc2ccc(F)cc2)CC1
not listed: [6] | [17] | [18]
inactive: all other assays above

Nc1ccc(C(=O)Nc2ccccc2N)cc1
active: [3] 7.56 µM | [12] 2.98 µM
not listed: [6] | [10] | [11] | [17] | [18]
inactive: all other assays above

Cc1ccc(O)c([C@H](CCN(C(C)C)C(C)C)c2ccccc2)c1
active: [3] 21.3 µM
not listed: [5] | [6] | [11] | [17] | [19]
inactive: all other assays above

O=C(CC(=O)c1ccccc1)c1ccccc1
active: [12] 2.93 µM
not listed: [5] | [14] | [16] | [17] | [19] | [20]
inactive: all other assays above

CC(C)(Oc1ccc(Cl)cc1)C(=O)OCCCOC(=O)C(C)(C)Oc1ccc(Cl)cc1
not listed: [6] | [10] | [11] | [18] | [20]
inactive: all other assays above

Cn1c(NCCN(CCO)CCCc2ccc([N+](=O)[O-])cc2)cc(=O)n(C)c1=O
not listed: [5] | [11] | [17] | [19]
inactive: all other assays above

CC(C)(C)c1cc(CO)cc(C(C)(C)C)c1O
not listed: [6] | [7] | [15] | [17] | [18] | [19] | [20]
inactive: all other assays above

CN(C)CC[C@@H](c1ccc(Br)cc1)c1ccccn1
not listed: [7] | [17] | [18]
inactive: all other assays above

CCCC(C)C
not listed: [17] | [18] | [20]
inactive: all other assays above

C=CC(=O)OCCOC(=O)CCC(=O)O
not listed: [10] | [15] | [17] | [18] | [19] | [20]
inactive: all other assays above

CCCCCCc1ccc(N)cc1
active: [3] 49 µM
not listed: [6] | [9] | [20]
inactive: all other assays above

CC[C@H](C)[C@@H](C(=O)O)n1sc2ccccc2c1=O
not listed: [6] | [17] | [20]
inactive: all other assays above
